# Assay results reported in the supplement of paper PMC9262897, “Low-cost anti-mycobacterial drug discovery using engineered E. coli” (Nature Communications, 2022).
# Structures can show the parent of a compound that is named as a salt. ± gives the standard deviation of the averaged measurements.
# Tests used:
# Assay in all cases: growth (OD600 after 10 h); higher = more growth (less inhibition)
# [1] = test system: E. coli TESEC Alr+ wild-type control; conditions: compound 0.1 mM; raw OD600 reference: median of DMSO wells 0.241, cell-free background 0.041
# Experimental: (§1)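 TESEC Mtb Alr E. coli, or the Alr+ wild-type control, in 384-well plates with Prestwick library compounds at 0.1 mM and 1% DMSO, across arabinose induction levels of 1E3 to 1E7 nM. Growth is read as OD600 after 10 h at 37 °C in triplicate biological replicates.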
# [2] = test system: E. coli TESEC Mtb Alr; conditions: compound 0.1 mM
# Experimental: as §1
# [3] = test system: E. coli TESEC Mtb Asd; conditions: compound 0.1 mM
# Experimental: (§2)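 TESEC E. coli strains in which the native enzyme is deleted and replaced by arabinose-inducible Mtb Asd, DapB, CysH or TrpD, each grown in its selective medium. Strains were screened against the Prestwick library at 0.1 mM and 1% DMSO in 384-well format at low and high arabinose induction. Growth is read as OD600 after 10 h in triplicate.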
# [4] = test system: E. coli TESEC Mtb Alr; conditions: compound 0.1 mM; remark: listed apart in the source
# Experimental: (§3)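 TESEC Mtb Alr E. coli (ΔaraC ΔtolC ΔentC Δalr ΔdadX, arabinose-inducible Mtb Alr) or the Alr+ wild-type control strain, grown in defined M9-fructose medium without D-alanine in 96-well plates with Prestwick library compounds at 0.1 mM and 1% DMSO. Low Alr induction is 0.1 µM arabinose and high induction is 10 mM arabinose.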
# [5] = test system: E. coli TESEC Mtb DapB; conditions: compound 0.1 mM
# Experimental: as §2
# [6] = test system: E. coli TESEC Alr+ wild-type control; conditions: compound 0.1 mM; raw OD600 reference: median of DMSO wells 0.49, cell-free background 0.052
# Experimental: as §3
# [7] = arabinose 1000 nM, raw OD600 reference: median of DMSO wells 0.294, cell-free background 0.041
# [8] = arabinose 10000 nM, raw OD600 reference: median of DMSO wells 0.264, cell-free background 0.041
# [9] = arabinose 100000 nM, raw OD600 reference: median of DMSO wells 0.201, cell-free background 0.041
# [10] = arabinose 1000000 nM, raw OD600 reference: median of DMSO wells 0.193, cell-free background 0.041
# [11] = arabinose 10000000 nM, raw OD600 reference: median of DMSO wells 0.146, cell-free background 0.041
# [12] = arabinose induction (level): High, raw OD600 reference: median of DMSO wells 0.331, cell-free background 0.041
# [13] = arabinose induction (level): Low, raw OD600 reference: median of DMSO wells 0.417, cell-free background 0.041
# [14] = arabinose 100 nM, raw OD600 reference: median of DMSO wells 0.413, cell-free background 0.052
# [15] = arabinose 10000000 nM, raw OD600 reference: median of DMSO wells […], cell-free background 0.052
# [16] = arabinose induction (level): High, raw OD600 reference: median of DMSO wells […], cell-free background 0.041
# [17] = arabinose induction (level): Low, raw OD600 reference: median of DMSO wells 0.227, cell-free background 0.041
smiles,measurement,setting,value
CC1CCc2cc(F)cc3c(=O)c(C(=O)O)cn1c23 (centres undefined) [Flumequine],growth,[1],0.0491 ± 0.00083
same,growth,[2]; [7],0.04537 ± 0.00031
same,growth,[2]; [8],0.0396 ± 0.00065
same,growth,[2]; [9],0.0452 ± 0.0012
same,growth,[2]; [10],0.0416 ± 0.0004
same,growth,[2]; [11],0.04987 ± 0.00029
same,growth,[3]; [12],0.059 ± 0.0029
same,growth,[3]; [13],0.0732 ± 0.0099
same,growth,[4]; [14],0.0543 ± 0.0034
same,growth,[4]; [15],0.05097 ± 0.00047
CCN(CC)C(C)CN1c2ccccc2Sc2ccccc21 (centres undefined) [Ethopropazine hydrochloride],growth,[1],0.17 ± 0.0058
same,growth,[2]; [7],0.214 ± 0.0057
same,growth,[2]; [8],0.271 ± 0.016
same,growth,[2]; [9],0.172 ± 0.003
same,growth,[2]; [10],0.135 ± 0.0087
same,growth,[2]; [11],0.174 ± 0.0019
same,growth,[3]; [12],0.156 ± 0.031
same,growth,[3]; [13],0.289 ± 0.03
same,growth,[4]; [14],0.413 ± 0.0094
same,growth,[4]; [15],0.333 ± 0.014
CC(C)(Oc1ccc(Cl)cc1)C(=O)O [Clofibric acid],growth,[1],0.253 ± 0.0056
same,growth,[2]; [7],0.313 ± 0.011
same,growth,[2]; [8],0.256 ± 0.01
same,growth,[2]; [9],0.201 ± 0.015
same,growth,[2]; [10],0.171 ± 0.0038
same,growth,[2]; [11],0.154 ± 0.0039
same,growth,[3]; [12],0.443 ± 0.024
same,growth,[3]; [13],0.442 ± 0.025
same,growth,[4]; [14],0.404 ± 0.011
same,growth,[4]; [15],0.305 ± 0.011
O=C1[C@H](CC[C@H](O)c2ccc(F)cc2)[C@@H](c2ccc(O)cc2)N1c1ccc(F)cc1 [Ezetimibe],growth,[1],0.0438 ± 0.00074
same,growth,[2]; [7],0.0482 ± 0.0028
same,growth,[2]; [8],0.046 ± 0.00091
same,growth,[2]; [9],0.0462 ± 0.0037
same,growth,[2]; [10],0.0477 ± 0.004
same,growth,[2]; [11],0.0501 ± 0.0032
same,growth,[3]; [12],0.101 ± 0.082
same,growth,[3]; [13],0.0479 ± 0.0012
same,growth,[4]; [14],0.0636 ± 0.0051
same,growth,[4]; [15],0.061 ± 0.01
CCC(C)(CN(C)C)OC(=O)c1ccccc1 (centres undefined) [Amyleine hydrochloride],growth,[1],0.233 ± 0.0066
same,growth,[3]; [12],0.26 ± 0.076
same,growth,[3]; [13],0.435 ± 0.058
same,growth,[5]; [16],0.195 ± 0.027
same,growth,[5]; [17],0.209 ± 0.0057
same,growth,[6],0.586 ± 0.017
same,growth,[4]; [14],0.411 ± 0.0066
same,growth,[4]; [15],0.333 ± 0.021
C[C@@H]1CCC[C@H](C)N1NC(=O)c1ccc(Cl)c(S(N)(=O)=O)c1 [Clopamide],growth,[1],0.235 ± 0.0084
same,growth,[2]; [7],0.294 ± 0.02
same,growth,[2]; [8],0.251 ± 0.0061
same,growth,[2]; [9],0.217 ± 0.022
same,growth,[2]; [10],0.173 ± 0.0061
same,growth,[2]; [11],0.135 ± 0.002
same,growth,[3]; [12],0.283 ± 0.036
same,growth,[3]; [13],0.354 ± 0.031
same,growth,[4]; [14],0.419 ± 0.011
same,growth,[4]; [15],0.345 ± 0.015
Cc1ccc(S(=O)(=O)NC(=O)NN2CCCCCC2)cc1 [Tolazamide],growth,[1],0.256 ± 0.0047
same,growth,[3]; [12],0.293 ± 0.026
same,growth,[3]; [13],0.414 ± 0.05
same,growth,[5]; [16],0.214 ± 0.0044
same,growth,[5]; [17],0.235 ± 0.015
same,growth,[6],0.482 ± 0.053
same,growth,[4]; [14],0.398 ± 0.017
same,growth,[4]; [15],0.354 ± 0.014
CCCCC(CC)CNC(=N)NC(=N)NCCCCCCNC(=N)NC(=N)NCC(CC)CCCC (centres undefined) [Alexidine dihydrochloride],growth,[1],0.0519 ± 0.0017
same,growth,[3]; [12],0.0536 ± 0.00095
same,growth,[3]; [13],0.0584 ± 0.0047
same,growth,[5]; [16],0.0749 ± 0.029
same,growth,[5]; [17],0.071 ± 0.014
same,growth,[6],0.0485 ± 0.0022
same,growth,[4]; [14],0.0695 ± 0.012
same,growth,[4]; [15],0.0779 ± 0.013
CN(C)CCCSC(=N)N [Dimaprit dihydrochloride],growth,[1],0.2627 ± 0.0019
same,growth,[2]; [7],0.308 ± 0.011
same,growth,[2]; [8],0.267 ± 0.0039
same,growth,[2]; [9],0.205 ± 0.014
same,growth,[2]; [10],0.201 ± 0.015
same,growth,[2]; [11],0.131 ± 0.0034
same,growth,[3]; [12],0.255 ± 0.035
same,growth,[3]; [13],0.409 ± 0.093
same,growth,[4]; [14],0.406 ± 0.015
same,growth,[4]; [15],0.349 ± 0.019
